Data reported in article PMC7862700, “An all-to-all approach to the identification of sequence-specific readers for epigenetic DNA modifications on cytosine”.

Key:
Test in all cases: DAPPL (digital affinity profiling via proximity ligation, sequencing); 10 mM Tris-HCl pH 7.5, 50 mM NaCl, 1 mM DTT, 4% glycerol, room temperature, 30 min; GST-TFs on glutathione beads, 16-mer random dsDNA library, 0.1% formaldehyde crosslink after washing; high values mean tight binding
FEV = target: T1, FEV (Homo sapiens, UniProt Q99581 1-238); details: protein: recombinant; tags: N-terminal GST; dsDNA, one strand shown
T1 sequence: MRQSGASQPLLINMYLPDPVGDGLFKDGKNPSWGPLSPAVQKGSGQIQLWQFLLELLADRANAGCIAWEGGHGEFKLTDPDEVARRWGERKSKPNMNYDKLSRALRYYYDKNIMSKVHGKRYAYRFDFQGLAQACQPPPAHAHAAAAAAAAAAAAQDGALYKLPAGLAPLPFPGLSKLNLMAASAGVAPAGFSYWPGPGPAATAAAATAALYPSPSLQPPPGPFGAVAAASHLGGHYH
In short: (§1)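 The binding signal reported is, for every hexamer, its read frequency for a factor over its read frequency for the tag-only sample. Reads came from pools of yeast-expressed, GST-fused human transcription factors on glutathione beads, barcoded with DNA and mixed with that sample, which were incubated with 200 nmole of a random double-stranded 16-mer DNA library in Tris/NaCl/DTT/glycerol buffer at room temperature for 30 min. After washing, the pools were crosslinked with 0.1% formaldehyde, proximity-ligated with BsaI/T4 ligase for 1 h at 37 °C, PCR-amplified and sequenced on an Illumina NextSeq500.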

ETV5 = ETV5 (Homo sapiens, UniProt P41161 1-510); details: protein: recombinant; tags: N-terminal GST; dsDNA, one strand shown
In short: as §1

HSF1 = HSF1 (Homo sapiens, UniProt Q00613 1-529); details: protein: recombinant; tags: N-terminal GST; chain copies: 3; dsDNA, one strand shown
In short: as §1

SPIC = target: T2, SPIC (Homo sapiens, UniProt Q8N5J4 1-248); details: protein: recombinant; tags: N-terminal GST; dsDNA, one strand shown
T2 sequence: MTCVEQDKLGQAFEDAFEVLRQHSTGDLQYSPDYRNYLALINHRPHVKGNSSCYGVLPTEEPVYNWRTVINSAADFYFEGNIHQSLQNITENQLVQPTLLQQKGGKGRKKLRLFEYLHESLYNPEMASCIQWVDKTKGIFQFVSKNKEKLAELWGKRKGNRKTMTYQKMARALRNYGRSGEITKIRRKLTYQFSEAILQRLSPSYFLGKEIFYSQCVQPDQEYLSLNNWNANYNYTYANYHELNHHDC
In short: as §1

ELF4 = ELF4 (Homo sapiens, UniProt Q99607 1-663); details: protein: recombinant; tags: N-terminal GST; dsDNA, one strand shown
In short: as §1

ELK4 = target: T3, ELK4 (Homo sapiens, UniProt P28324-2 1-405); details: protein: recombinant; tags: N-terminal GST; dsDNA, one strand shown
T3 sequence: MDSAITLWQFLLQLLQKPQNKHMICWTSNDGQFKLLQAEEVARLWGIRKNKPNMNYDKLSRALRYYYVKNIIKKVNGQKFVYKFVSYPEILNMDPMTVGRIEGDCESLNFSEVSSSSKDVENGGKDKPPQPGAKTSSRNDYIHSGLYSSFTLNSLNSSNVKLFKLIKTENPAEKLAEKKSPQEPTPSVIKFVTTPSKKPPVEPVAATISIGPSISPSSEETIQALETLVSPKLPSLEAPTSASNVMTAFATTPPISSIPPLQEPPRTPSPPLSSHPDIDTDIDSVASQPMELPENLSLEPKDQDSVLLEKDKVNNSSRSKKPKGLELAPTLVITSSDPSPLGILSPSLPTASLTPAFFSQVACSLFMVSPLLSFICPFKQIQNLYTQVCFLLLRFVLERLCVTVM
In short: as §1

ETV2 = target: T4, ETV2 (Homo sapiens, UniProt O00321 1-342); details: protein: recombinant; tags: N-terminal GST; dsDNA, one strand shown
T4 sequence: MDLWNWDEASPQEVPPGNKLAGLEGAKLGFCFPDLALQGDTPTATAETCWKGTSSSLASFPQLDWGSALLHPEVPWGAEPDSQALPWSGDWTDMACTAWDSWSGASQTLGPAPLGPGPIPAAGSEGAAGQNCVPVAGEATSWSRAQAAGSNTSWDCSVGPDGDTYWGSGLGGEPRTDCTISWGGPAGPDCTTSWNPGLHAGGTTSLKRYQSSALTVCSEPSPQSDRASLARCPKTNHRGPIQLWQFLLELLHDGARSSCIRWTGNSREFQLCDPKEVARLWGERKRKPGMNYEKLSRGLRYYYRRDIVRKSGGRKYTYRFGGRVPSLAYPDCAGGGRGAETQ
In short: as §1

ELF3 = target: T5, ELF3 (Homo sapiens, UniProt P78545 1-371); details: protein: recombinant; tags: N-terminal GST; dsDNA, one strand shown
T5 sequence: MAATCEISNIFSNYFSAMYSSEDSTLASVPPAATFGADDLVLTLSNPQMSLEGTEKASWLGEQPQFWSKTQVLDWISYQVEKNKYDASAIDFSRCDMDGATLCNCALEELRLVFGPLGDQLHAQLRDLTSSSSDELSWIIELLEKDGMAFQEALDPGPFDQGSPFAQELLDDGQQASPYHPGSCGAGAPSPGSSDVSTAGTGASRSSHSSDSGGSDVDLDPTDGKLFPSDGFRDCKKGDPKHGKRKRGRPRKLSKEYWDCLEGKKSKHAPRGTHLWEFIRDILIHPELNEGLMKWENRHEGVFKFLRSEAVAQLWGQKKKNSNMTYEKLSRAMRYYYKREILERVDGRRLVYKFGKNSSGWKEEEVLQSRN
In short: as §1

ETV1 = ETV1 (Homo sapiens, UniProt P50549 1-477); details: protein: recombinant; tags: N-terminal GST; dsDNA, one strand shown
In short: as §1

ERF = target: T6, ERF (Homo sapiens, UniProt P50548 1-548); details: protein: recombinant; tags: N-terminal GST; dsDNA, one strand shown
T6 sequence: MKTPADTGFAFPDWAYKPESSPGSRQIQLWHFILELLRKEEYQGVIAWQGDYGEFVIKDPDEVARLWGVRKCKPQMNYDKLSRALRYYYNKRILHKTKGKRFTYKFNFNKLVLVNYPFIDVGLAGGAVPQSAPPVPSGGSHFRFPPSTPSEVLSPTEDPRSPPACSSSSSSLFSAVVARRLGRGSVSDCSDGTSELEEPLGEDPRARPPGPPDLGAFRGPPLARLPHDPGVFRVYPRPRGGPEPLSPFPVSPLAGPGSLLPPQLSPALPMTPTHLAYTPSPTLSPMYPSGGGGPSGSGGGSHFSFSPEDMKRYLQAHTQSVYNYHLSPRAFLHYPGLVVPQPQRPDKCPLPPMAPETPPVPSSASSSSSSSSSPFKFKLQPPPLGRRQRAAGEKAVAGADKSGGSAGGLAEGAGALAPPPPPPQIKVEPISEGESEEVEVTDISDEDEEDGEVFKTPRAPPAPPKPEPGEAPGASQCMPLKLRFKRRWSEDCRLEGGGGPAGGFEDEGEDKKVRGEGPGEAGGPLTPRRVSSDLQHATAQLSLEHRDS
In short: as §1

ETV3L = target: T7, ETV3L (Homo sapiens, UniProt Q6ZN32 1-361); details: protein: recombinant; tags: N-terminal GST; dsDNA, one strand shown
T7 sequence: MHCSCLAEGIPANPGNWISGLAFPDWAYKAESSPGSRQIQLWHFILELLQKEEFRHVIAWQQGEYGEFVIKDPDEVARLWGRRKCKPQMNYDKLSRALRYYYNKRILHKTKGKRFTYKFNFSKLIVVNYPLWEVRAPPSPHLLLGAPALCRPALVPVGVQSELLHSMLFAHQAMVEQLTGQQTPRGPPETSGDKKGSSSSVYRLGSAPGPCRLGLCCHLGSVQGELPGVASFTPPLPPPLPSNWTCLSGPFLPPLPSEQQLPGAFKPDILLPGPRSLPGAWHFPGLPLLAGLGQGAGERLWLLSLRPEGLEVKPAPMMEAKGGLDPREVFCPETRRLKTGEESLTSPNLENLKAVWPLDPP
In short: as §1

ETS2 = target: T8, ETS2 (Homo sapiens, UniProt P15036 1-469); details: protein: recombinant; tags: N-terminal GST; dsDNA, one strand shown
T8 sequence: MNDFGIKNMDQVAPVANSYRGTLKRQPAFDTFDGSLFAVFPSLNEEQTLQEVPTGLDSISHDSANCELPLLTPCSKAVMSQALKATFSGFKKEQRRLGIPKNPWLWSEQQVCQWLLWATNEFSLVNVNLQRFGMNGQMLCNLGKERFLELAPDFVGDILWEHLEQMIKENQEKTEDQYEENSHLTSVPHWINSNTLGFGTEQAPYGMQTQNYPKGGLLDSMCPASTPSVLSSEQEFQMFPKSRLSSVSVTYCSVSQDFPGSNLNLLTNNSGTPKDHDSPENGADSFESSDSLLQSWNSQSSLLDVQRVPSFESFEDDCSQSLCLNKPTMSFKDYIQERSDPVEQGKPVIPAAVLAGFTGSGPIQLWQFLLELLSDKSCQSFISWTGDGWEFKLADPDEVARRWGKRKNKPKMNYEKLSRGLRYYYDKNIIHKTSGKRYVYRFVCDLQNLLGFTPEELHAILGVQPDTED
In short: as §1

SPDEF = target: T9, SPDEF (Homo sapiens, UniProt O95238 1-335); details: protein: recombinant; tags: N-terminal GST; dsDNA, one strand shown
T9 sequence: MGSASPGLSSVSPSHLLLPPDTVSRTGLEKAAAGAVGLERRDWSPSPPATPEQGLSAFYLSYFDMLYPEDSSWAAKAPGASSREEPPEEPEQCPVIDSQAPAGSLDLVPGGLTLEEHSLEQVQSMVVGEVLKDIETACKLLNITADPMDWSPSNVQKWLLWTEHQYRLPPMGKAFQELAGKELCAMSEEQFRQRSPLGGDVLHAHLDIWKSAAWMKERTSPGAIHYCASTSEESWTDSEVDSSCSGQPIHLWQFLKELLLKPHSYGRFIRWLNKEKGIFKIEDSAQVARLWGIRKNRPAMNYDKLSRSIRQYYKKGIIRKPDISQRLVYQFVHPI
In short: as §1

ETV7 = target: T10, ETV7 (Homo sapiens, UniProt Q9Y603 1-341); details: protein: recombinant; tags: N-terminal GST; dsDNA, one strand shown
T10 sequence: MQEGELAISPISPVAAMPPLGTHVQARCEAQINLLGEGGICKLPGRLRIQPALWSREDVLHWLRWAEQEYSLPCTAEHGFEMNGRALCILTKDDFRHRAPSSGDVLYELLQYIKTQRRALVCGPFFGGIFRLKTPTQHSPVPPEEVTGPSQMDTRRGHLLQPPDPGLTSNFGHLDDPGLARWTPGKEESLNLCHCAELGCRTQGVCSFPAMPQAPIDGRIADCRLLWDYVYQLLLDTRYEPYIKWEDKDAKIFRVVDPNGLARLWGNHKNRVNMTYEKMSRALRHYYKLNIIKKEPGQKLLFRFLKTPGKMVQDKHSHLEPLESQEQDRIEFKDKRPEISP
In short: as §1

ELF5 = target: T11, ELF5 (Homo sapiens, UniProt Q9UKW6-2 1-255); details: protein: recombinant; tags: N-terminal GST; dsDNA, one strand shown
T11 sequence: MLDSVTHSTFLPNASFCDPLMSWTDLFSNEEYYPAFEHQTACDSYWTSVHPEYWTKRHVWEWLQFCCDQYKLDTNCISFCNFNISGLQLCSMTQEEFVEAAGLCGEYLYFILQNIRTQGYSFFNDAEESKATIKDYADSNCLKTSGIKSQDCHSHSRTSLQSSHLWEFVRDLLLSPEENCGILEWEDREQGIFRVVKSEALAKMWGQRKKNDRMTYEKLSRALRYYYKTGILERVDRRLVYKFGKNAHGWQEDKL
In short: as §1

ETV3 = target: T12, ETV3 (Homo sapiens, UniProt P41162-2 1-143); details: protein: recombinant; tags: N-terminal GST; dsDNA, one strand shown
T12 sequence: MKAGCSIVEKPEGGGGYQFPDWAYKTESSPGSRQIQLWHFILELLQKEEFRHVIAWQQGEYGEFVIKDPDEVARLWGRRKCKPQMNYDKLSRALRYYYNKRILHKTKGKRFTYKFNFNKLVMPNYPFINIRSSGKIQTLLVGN
In short: as §1

ETV6 = ETV6 (Homo sapiens, UniProt P41212 1-452); details: protein: recombinant; tags: N-terminal GST; dsDNA, one strand shown
In short: as §1

Chain of ETV5 (P41161 whole entry): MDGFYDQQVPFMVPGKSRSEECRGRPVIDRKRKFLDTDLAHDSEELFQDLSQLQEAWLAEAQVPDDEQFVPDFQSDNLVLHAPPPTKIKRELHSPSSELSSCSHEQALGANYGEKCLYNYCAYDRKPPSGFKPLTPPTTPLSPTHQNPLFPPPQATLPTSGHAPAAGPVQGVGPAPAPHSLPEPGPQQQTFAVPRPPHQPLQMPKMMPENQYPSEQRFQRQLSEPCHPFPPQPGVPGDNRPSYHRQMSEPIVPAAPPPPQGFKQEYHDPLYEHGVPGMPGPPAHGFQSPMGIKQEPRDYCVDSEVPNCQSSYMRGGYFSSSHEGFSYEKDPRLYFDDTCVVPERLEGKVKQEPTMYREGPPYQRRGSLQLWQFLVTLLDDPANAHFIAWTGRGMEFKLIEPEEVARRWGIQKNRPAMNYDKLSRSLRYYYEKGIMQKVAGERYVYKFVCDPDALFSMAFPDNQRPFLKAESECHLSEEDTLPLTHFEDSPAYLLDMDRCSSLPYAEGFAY
Chain of ELF4 (Q99607 whole entry): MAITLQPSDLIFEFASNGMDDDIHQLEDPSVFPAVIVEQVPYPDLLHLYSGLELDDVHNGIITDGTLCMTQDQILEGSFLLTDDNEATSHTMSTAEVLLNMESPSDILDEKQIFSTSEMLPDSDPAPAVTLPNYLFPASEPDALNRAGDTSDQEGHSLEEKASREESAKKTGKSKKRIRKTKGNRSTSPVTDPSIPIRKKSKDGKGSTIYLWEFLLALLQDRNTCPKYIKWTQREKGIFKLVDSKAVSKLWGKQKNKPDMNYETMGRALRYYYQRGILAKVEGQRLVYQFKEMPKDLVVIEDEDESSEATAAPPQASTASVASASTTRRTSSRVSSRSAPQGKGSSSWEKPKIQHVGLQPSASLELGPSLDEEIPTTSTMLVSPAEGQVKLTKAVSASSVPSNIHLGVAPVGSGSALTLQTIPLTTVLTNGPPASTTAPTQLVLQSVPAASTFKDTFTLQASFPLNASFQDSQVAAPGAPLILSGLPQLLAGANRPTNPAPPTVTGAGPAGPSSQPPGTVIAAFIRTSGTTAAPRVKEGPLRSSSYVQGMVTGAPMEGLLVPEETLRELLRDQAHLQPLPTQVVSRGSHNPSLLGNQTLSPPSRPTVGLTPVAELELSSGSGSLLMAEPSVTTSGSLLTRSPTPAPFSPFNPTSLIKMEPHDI
Chain of ETV1 (P50549 whole entry): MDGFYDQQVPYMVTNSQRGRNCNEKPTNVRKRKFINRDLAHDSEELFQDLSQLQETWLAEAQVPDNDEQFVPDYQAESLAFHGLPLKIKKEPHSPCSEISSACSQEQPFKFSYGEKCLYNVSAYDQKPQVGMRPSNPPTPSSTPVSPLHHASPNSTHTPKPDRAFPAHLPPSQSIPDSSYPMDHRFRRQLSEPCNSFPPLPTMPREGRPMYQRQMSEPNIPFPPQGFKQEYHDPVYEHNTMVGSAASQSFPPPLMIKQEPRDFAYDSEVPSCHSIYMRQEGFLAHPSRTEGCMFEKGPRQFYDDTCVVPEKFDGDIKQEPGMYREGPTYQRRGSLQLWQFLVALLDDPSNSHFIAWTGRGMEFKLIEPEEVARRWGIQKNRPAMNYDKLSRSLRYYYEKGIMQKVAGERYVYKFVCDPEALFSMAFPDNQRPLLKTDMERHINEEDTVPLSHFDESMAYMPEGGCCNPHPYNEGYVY
Chain of ETV6 (P41212 whole entry): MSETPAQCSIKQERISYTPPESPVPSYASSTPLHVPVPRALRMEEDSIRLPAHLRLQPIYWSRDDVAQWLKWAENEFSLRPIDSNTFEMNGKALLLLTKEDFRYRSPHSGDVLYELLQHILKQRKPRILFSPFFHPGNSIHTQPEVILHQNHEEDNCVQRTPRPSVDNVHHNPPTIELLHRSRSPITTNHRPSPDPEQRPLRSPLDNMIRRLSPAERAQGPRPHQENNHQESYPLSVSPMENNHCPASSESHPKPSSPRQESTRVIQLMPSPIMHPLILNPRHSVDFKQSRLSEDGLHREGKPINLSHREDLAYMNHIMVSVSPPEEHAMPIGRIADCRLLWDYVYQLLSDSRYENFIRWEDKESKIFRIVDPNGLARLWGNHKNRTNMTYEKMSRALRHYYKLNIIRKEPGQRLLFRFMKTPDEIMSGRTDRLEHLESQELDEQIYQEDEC
Chain of HSF1 (Q00613 whole entry): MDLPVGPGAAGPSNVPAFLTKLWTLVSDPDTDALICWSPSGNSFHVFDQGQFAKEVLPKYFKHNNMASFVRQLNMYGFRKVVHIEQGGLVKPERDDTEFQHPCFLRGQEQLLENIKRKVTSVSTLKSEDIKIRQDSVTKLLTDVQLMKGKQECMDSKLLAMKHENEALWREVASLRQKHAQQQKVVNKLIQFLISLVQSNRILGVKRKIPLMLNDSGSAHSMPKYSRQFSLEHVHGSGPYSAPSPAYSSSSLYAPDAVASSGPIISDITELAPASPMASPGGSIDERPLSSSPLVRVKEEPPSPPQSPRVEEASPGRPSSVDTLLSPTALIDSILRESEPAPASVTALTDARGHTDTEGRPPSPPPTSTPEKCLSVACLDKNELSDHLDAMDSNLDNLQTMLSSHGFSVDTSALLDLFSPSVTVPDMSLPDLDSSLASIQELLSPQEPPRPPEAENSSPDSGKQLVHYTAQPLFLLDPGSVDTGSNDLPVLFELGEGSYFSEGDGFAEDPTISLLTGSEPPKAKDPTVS

What does the source list for ATGTCC?
binding signal (FEV): 1.84 fold enrichment (6-mer frequency, TF over GST control); binding signal (ETV5): 1.62 fold enrichment (6-mer frequency, TF over GST control); binding signal (HSF1): 1.03 fold enrichment (6-mer frequency, TF over GST control); binding signal (SPIC): 1.54 fold enrichment (6-mer frequency, TF over GST control); binding signal (ELF4): 1.51 fold enrichment (6-mer frequency, TF over GST control); binding signal (ELK4): 1.57 fold enrichment (6-mer frequency, TF over GST control); binding signal (ETV2): 1.77 fold enrichment (6-mer frequency, TF over GST control); binding signal (ELF3): 1.85 fold enrichment (6-mer frequency, TF over GST control); binding signal (ETV1): 1.66 fold enrichment (6-mer frequency, TF over GST control); binding signal (ERF): 1.36 fold enrichment (6-mer frequency, TF over GST control); binding signal (ETV3L): 1.7 fold enrichment (6-mer frequency, TF over GST control); binding signal (ETS2): 1.58 fold enrichment (6-mer frequency, TF over GST control); binding signal (SPDEF): 2.05 fold enrichment (6-mer frequency, TF over GST control); binding signal (ETV7): 1.71 fold enrichment (6-mer frequency, TF over GST control); binding signal (ELF5): 1.65 fold enrichment (6-mer frequency, TF over GST control); binding signal (ETV3): 1.8 fold enrichment (6-mer frequency, TF over GST control); binding signal (ETV6): 1.57 fold enrichment (6-mer frequency, TF over GST control)
